{"source": "PubChem BioAssay (NCI)", "note": "About 83,000 compounds went through this panel and 20% of them were active in at least one assay; those are over-represented in the sample as a whole.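 Testing used 96-well plates and a 48-hour single-concentration exposure. Example: -40 means 40% of the starting cells died.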 Unmarked numbers belong to inactive results."}
{"test_system": "NCI-H322M lung", "assay": "NCI-60 one-dose screen, 48 h (100 = growth as untreated, 0 = no growth, -100 = all killed)", "conditions": "10 µM", "protocol": "Growth inhibition of the NCI-H322M human Non-Small Cell Lung tumor cell line is measured as a screen for anti-cancer activity. Cells are grown in 96 well plates and exposed to the test compound for 48 hours. Compounds are tested at a single concentration, which is 10^-5 M for most compounds. The reported endpoint is percent growth (GI% or GIPRCNT), where numbers from 0 - 100% represent growth inhibition, and numbers from -100% - 0 represent cell death. For example, a value of 40 represents 60% growth inhibition. A value of 0 means no net growth occurred over the course of the experiment. A value of -40 indicates 40% of cells at the beginning of the experiment died by the end of the experiment. A value of -100 means all cells are dead at the end of the experiment.\nNCI-60 Human Tumor Cell Lines Screen was performed using the standard one-dose NCI protocol, which is described in more detail at https://dtp.cancer.gov/discovery_development/nci-60/default.htm.\nCompounds with GIPRCNT values below 10 were considered active. Activity score was based on GIPRCNT using the following formula: […]\nScore is 0 for GIPRCNT values of 100 or above, 50 for GIPRCNT values of 0, and 100 for GIPRCNT values of -100.", "units": {"growth": "%"}}
{"smiles": "CC(=O)Nc1nc(C)c(C(=O)NNC=O)s1", "growth": 155}
{"smiles": "Cc1nnc2c3nnc(-c4ccc(Cl)cc4)n3c3ccccc3n12", "growth": 86.4}
{"smiles": "CCOC(=O)c1cc(-c2ccccc2)nc(N)n1", "growth": 99}
{"smiles": "COc1ccc(C2=Cc3ccc(OC(C)=O)cc3OC2)cc1", "growth": 92.3}
{"smiles": "CCCCC(=O)N(c1ccc(Nc2c3ccccc3nc3cc([N+](=O)[O-])ccc23)cc1)S(C)(=O)=O", "growth": 82.1}
{"smiles": "CCCCC(CC#N)(CCC)CCC", "growth": 95.6}
{"smiles": "Cc1cc(C)c(C(=O)OC(C)CNC2CCCCC2)c(C)c1", "note": "(stereo not given)", "growth": 95.4}
{"smiles": "CCC(OC(=O)CC(C)C)c1ccccc1", "note": "(stereo not given)", "growth": 93.3}
{"smiles": "COc1cccc(-c2nnc(COc3ccc(-c4nc5ccc(C)cc5[nH]4)cc3OC)o2)c1", "growth": 98}
{"smiles": "CC(=O)N(O)c1ccc(/C=C/c2ccccc2)cc1", "growth": 29.4}
{"smiles": "CC(=O)CS(C)(=O)=O", "growth": 113}
{"smiles": "Nc1nsc(C(=O)c2ccc(O)cc2)n1", "growth": 105}
{"smiles": "CCCCNC(=O)Oc1ccc(/C(=C(\\C)c2ccc(OC)cc2)c2ccc(OCCN3CCCCC3)cc2)cc1", "growth": 87.6}
{"smiles": "COc1ccc(/C=C(\\c2cc(OC)c(OC)c(OC)c2)c2nnc(-c3cccs3)o2)cc1", "growth": 82.7}
{"smiles": "Cc1ccc2c(c1)-c1cc(C)nn1-c1ccc(C#N)cc1O2", "growth": 81.5}
{"smiles": "COc1ccc(-c2cc(/C=C/C(=O)c3ccc(N)cc3)[nH]n2)cc1OC", "growth": 38.3}
{"smiles": "COc1cccc(C(=O)NNc2nc(N3CCOCC3)nc(N3CCN(C(c4ccccc4)c4ccccc4)CC3)n2)c1", "growth": 82.8}
{"smiles": "Nc1ccc(Sc2ccc3c4c2cccc4c(=O)n2c4ccccc4nc32)cc1", "growth": 61.8}
{"smiles": "CCCOCC(O)CNCCN", "note": "(stereo not given)", "growth": 105}
{"smiles": "CCOC(=O)c1c(C(F)(F)F)n([O-])c2ccc(OC)cc2[n+]1=O", "growth": 58}
{"smiles": "O=C(CCl)N1c2ccccc2Sc2ccc3ccccc3c21", "growth": 65.9}
{"smiles": "Cc1[nH]nc2c(=S)[nH]c(=O)[nH]c12", "growth": 103}
{"smiles": "COc1cc(C)c2sc3ccccc3c(=O)c2c1NCCN(C)C", "growth": 90.6}
{"smiles": "CCCCCCCCCCSC(=N)N", "note": "(tested in a mixture with another compound)", "growth": 105}
{"smiles": "Nc1ccc2c(c1)Cc1cc(N)c(Cl)cc1-2", "growth": 88.1}
{"smiles": "NCCNc1ccc2cc(-c3nc4ccccc4[nH]3)c(=O)oc2c1", "growth": 103}
{"smiles": "CC(=O)/C(=C\\c1ccc(Cl)cc1)c1ccccc1", "growth": 49.1}
{"smiles": "CC(=O)Oc1ccc(C2=Cc3ccc(OC(C)=O)cc3OC2C)cc1", "note": "(stereo not given)", "growth": 98.2}
{"smiles": "COc1cc(C2C=C(c3ccc(Cl)c(Cl)c3)N=C3SC(C)=CN32)cc(OC)c1OC", "note": "(stereo not given)", "growth": 81.8}
{"smiles": "CCOC(=O)Nc1ccc2c(c1)C(=O)N(CC)c1ccccc1O2", "growth": 50}
{"smiles": "CC(=O)c1ccc(NCn2nc(-c3ccc(Cl)cc3)oc2=S)cc1", "growth": 110}
{"smiles": "Cc1nc2cc(-n3c(-c4ccc(F)cc4)nc4ccccc4c3=O)ccc2n1Cc1ccccc1", "growth": 38.2}
{"smiles": "O=C1/C(=C/c2ccc(O)cc2O)N=C2SCCCN12", "growth": 97.8}
{"smiles": "C=CCN1C(=O)/C(=C\\c2ccc3c(c2)CCC3)SC1=S", "growth": 106}
{"smiles": "CNC(=O)c1cc(Oc2ccc(NC(=O)Nc3ccc(Cl)c(C(C)(C)C)c3)c(F)c2)ccn1", "growth": 107}
{"smiles": "O=C(c1ccc(Cl)cc1)c1no[n+]([O-])c1C(=O)c1ccc(Cl)cc1", "growth": 107}
{"smiles": "COc1cc(C2CC(=O)Nc3c2c(C)nn3-c2nc3ccccc3[nH]2)cc(OC)c1O", "note": "(stereo not given)", "growth": 80.4}
{"smiles": "Cc1cc(C)c2c(Nc3ncnc4c3sc3nc(C)cc(C)c34)n[nH]c2n1", "growth": 111}
{"smiles": "O=C(Nc1ccc(OCc2nnc(-c3ccccc3)o2)c(F)c1)Nc1ccc(Cl)c(Cl)c1", "growth": 62.5}
{"smiles": "C/C=C\\COc1cc(C)c(Cl)cc1Cl", "growth": 104}
